SMILES strings stand for the structures. This is part of a sample that, as a whole, favours compounds with a hit. Of some 83,000 tested, about 20% had one in any assay.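 A percent growth of 40 corresponds to 60% growth inhibition; 0 means no net growth; -100 means all cells died. Active threshold: below 10.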 A number with no mark means an inactive call. Calls of active or inactive are those of the source.

Assay in all cases: NCI-60 one-dose screen, 48 h (100 = growth as untreated, 0 = no growth, -100 = all killed)
What all share (conditions): 10 µM unless noted

Assay [1] has as its system RPMI-8226 leukemia.
For assay [2], the system named is OVCAR-8 ovarian.
In assay [3] the test system is OVCAR-5 ovarian.
The test system of assay [4] is OVCAR-4 ovarian.
Assay [5] concerns SK-OV-3 ovarian.
The test system of assay [6] is IGROV1 ovarian.
Assay [7] concerns OVCAR-3 ovarian.
In assay [8] the test system is HS 578T breast.
In assay [9] the test system is NCI/ADR-RES ovarian.
For assay [10], the system named is T-47D breast.
The subject of assay [11] is BT-549 breast.
Assay [12] deals with MDA-MB-435 melanoma.
Assay [13] deals with SW-620 colon.
For assay [14], the system named is MCF7 breast.
The subject of assay [15] is HCC-2998 colon.
The test system of assay [16] is KM12 colon.
The test system of assay [17] is HCT-116 colon.

As for `Nc1ccc(C2=NN(c3ccccc3)C(c3ccc(Cl)cc3)C2)cc1` (centres undefined), the growth was -20.1% (active) in assay [1]; 81.8% in assay [2]; 84.2% in assay [3]; 96.7% in assay [4]; 90.1% in assay [5]; 94.5% in assay [6]. For the same compound, the growth in assay [7] was 51.7%; in assay [8], 102%; in assay [9] it was 89.6%; in [10], 63.8%; in assay [11], 70.4%; in assay [12], 49.9%. The growth was 41.2% in assay [13], 14.5% in [14], 76.8% in assay [15] and 18.3% in [16].

Consider `C/C(=N\N1CC(=O)NC1=O)c1ccc([N+](=O)[O-])o1`, for which the growth in [1] was 71%; in [2], 98.2%; in [3] it was 111%; in assay [4] it was 105%; in [5], 109%; in assay [6], 99.6%. For the same compound, the growth is 102% in [7]; 108% in assay [8]; 93.7% in assay [9]; 102% in assay [10]; 100% in [11]; 88.5% in assay [12]. Moreover, the growth in assay [13] is 97.2%; in assay [14], 85.6%; in [16], 96.3%.

On to `O=C(/C(=C/c1ccc([N+](=O)[O-])cc1)c1ccccc1)c1ccccc1`, for which the growth in [1] is -10.5% (active); in [2], 8.51% (active); in assay [3] it was 76.3%; in assay [4] it was 57.8%; in [5] it was 92.7%; in [6], 74.1%. Further, the growth was 16.4% in assay [7]; 57.9% in assay [8]; 46.5% in assay [9]; 72% in [10]; 15.5% in assay [11]; 10.9% in [12]. The growth was 11.7% in assay [13], 26.4% in [14], 6.38% (active) in assay [17] and 19.6% in assay [16].

Consider `CC(=O)O[C@H]1C(=O)[C@@]2(C)C([C@H](OC(=O)c3ccccc3)[C@]3(O)C[C@H](OC(=O)[C@H](O)[C@@H](NC(=O)c4ccccc4)c4ccccc4)C(C)=C1C3(C)C)[C@]1(OC(C)=O)CO[C@@H]1C[C@@H]2O` (some centres undefined), for which the growth in [1] is 3.77% (active); in assay [2], 26.6%; in [3], 27.2%; in assay [4], 46.5%; in [5] it was 18.1%; in assay [6], 42%. Besides, the growth in assay [7] was -9.4% (active); in assay [8] it was 14.9%; in [9] it was 43.9%; in assay [10] it was 47.3%; in [11] it was 30.5%; in [12] it was -11.5% (active). Further, the growth in assay [13] is 43.4%; in assay [17], 7.81% (active); in assay [15], -22.4% (active); in assay [16] it was 9.05% (active).

With `CCCc1nn(C)c2c(=O)[nH]c(-c3cc(S(=O)(=O)N4CCN(C)CC4)ccc3OCC)nc12`, the growth in assay [1] was 101%; in assay [2], 109%; in assay [3] it was 95.6%; in assay [4], 111%; in assay [5], 100%; in assay [6], 112%. Also, the growth was 111% in assay [7]; 104% in [8]; 90.2% in assay [9]; 98.4% in assay [10]; 94.5% in assay [11]; 100% in [12]. Also, the growth in assay [13] was 115%; in [17] it was 98.8%; in [15], 108%; in assay [16] it was 103%.

With `CN(C)c1nc(-c2ccco2)n2nc(-c3ccco3)cc2n1`, the growth in [1] was 65.1%; in [2], 92.8%; in assay [3], 108%; in assay [4] it was 80.1%; in [5], 98.7%; in assay [6], 72.4%. In addition, the growth is 92.9% in [7]; 78.1% in assay [8]; 90.7% in assay [9]; 38% in assay [10]; 94.3% in [11]; 93.4% in assay [13]. The growth in assay [14] was 28.3%; in assay [17], 91.6%; in assay [15] it was 88.5%; in [16], 61.3%.

In the case of `CSC1=Nc2c(c(C)c(-c3ccccc3)n2CCCN2CCCCC2)C2=NC(=O)C[C@H](C)N12`, the growth in assay [1] is -51.1% (active); in assay [2], 44.6%; in assay [3], 83.1%; in assay [4], 43.6%; in [5], 26.9%; in assay [6], 22.6%. In addition, the growth in assay [7] is 24.5%; in assay [8], 11%; in [9], 82.4%; in [10] it was -2.25% (active); in assay [12], 26.3%; in assay [13], 61.5%. Also, the growth in [14] was 13.9%; in assay [17] it was 42.9%; in assay [15], 60.7%; in assay [16], 2.35% (active).

Turning to `COC1CC2CCC(C)C(O)(O2)C(=O)C(=O)N2CCCCC2C(=O)OC(C(C)CC2CCC(O)C(OC)C2)CC(=O)C(C)C=C(C)C(O)C(OC)C(=O)C(C)CC(C)/C=C/C=C/C=C1C` (centres undefined), the growth in [1] is 23.5%; in assay [2] it was 38.2%; in assay [3], 59.2%; in assay [4], 34.5%; in assay [5] it was 52.9%; in assay [6], 15.5%. Further, the growth in assay [7] is 50%; in [8] it was 45.2%; in assay [9] it was 49.1%; in [10], 31.1%; in [11], 32.5%; in assay [12] it was 43.6%. Also, the growth in assay [13] is 64.5%; in [17], 49.5%; in assay [15], 50.4%; in assay [16], 69.8%.

`COc1cc([C@@H]2c3cc4c(cc3C(O[C@@H]3O[C@@H]5CO[C@@H](c6cccs6)OC5[C@H](O)[C@H]3O)C3COC(=O)[C@@H]32)OCO4)cc(OC)c1O` (some centres undefined): the growth in assay [1] is -20.8% (active); in assay [2], -43% (active); in assay [3], -9.71% (active); in assay [4], 13.8%; in [5] it was -13.6% (active); in assay [6] it was -5.65% (active). Moreover, the growth in assay [7] is -54% (active); in [8], -3.69% (active); in assay [9] it was 60.3%; in assay [10], -0.0776% (active); in [11], -20.3% (active); in [12], -21.1% (active). The growth in assay [13] is -8.91% (active); in [17] it was -56.7% (active); in assay [15], -76.4% (active); in assay [16], -45.9% (active).

`Cc1scc2c1N(C(=O)CN1CCN(C)CC1)c1ccccc1NC2=O`: the growth in [1] was 113%; in assay [2], 102%; in assay [3] it was 118%; in [4], 101%; in assay [5], 105%; in [6] it was 108%. Also, the growth was 108% in assay [7]; 112% in assay [8]; 108% in [9]; 102% in assay [10]; 110% in assay [11]; 110% in assay [12]. The growth in assay [13] is 112%; in assay [17], 111%; in [15], 103%; in assay [16], 113%.

The record behind these values is PubChem BioAssay (NCI).
